{"source": "paper PMC3795721", "about": "“Screening for Protein-DNA Interactions by Automatable DNA-Protein Interaction ELISA”"}
{"target": "AT4G31550 (Arabidopsis thaliana, UniProt Q9SV15 228-325)", "sequence (Q9SV15 228-325)": "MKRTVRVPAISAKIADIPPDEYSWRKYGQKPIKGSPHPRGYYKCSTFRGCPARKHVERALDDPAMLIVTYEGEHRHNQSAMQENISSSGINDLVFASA", "experiment": "DPI-ELISA; DPI-ELISA, streptavidin 384-well plate, 1-2 pmol biotinylated dsDNA per well, crude native E. coli extract, anti-His detection; buffer as in Brand et al. [46],; high values mean tight binding", "details": "tags: C-terminal His (pET-DEST42); label: 5' biotin on forward strand; dsDNA, one strand shown", "units": {"binding signal": "absorbance"}}
{"sequence": "AAAAAAGTACATGCGTAGATAATGTTAAAA", "binding signal": "0.59 ± 0.127"}
{"sequence": "AAAAAAAATTAGTCTCTTCGTCTCCCAAAA", "binding signal": "0.575 ± 0.106"}
{"sequence": "AAAAAACTCGCGCTTGCATCTGTGCGAAAA", "binding signal": "0.555 ± 0.0636"}
{"sequence": "AAAAAACCAGCCTCAGTCCTGAACAAAAAA", "binding signal": "0.605 ± 0.0636"}
{"sequence": "AAAAAACAACTTGGAGGATTTACAGCAAAA", "binding signal": "0.73 ± 0.141"}
{"sequence": "AAAAAAGCTTTCAACATCTGCGTCCAAAAA", "binding signal": "0.42 ± 0.0424"}
{"sequence": "AAAAAACCGGCACGATTTGGATATTCAAAA", "binding signal": "0.64 ± 0.113"}
{"sequence": "AAAAAATGCAACGCTCCTTTCCCGCTAAAA", "binding signal": "0.535 ± 0.106"}
{"sequence": "AAAAAACACTTAACTGAGTGGGATTGAAAA", "binding signal": "0.705 ± 0.134"}
{"sequence": "AAAAAAGGCGTCTGACTGTAACTCGTAAAA", "binding signal": "1.43 ± 0.445"}
{"sequence": "AAAAAAAAATGCTAGCGCGTACGTAAAAAA", "binding signal": "0.69 ± 0.17"}
{"sequence": "AAAAAAGGTCTGGACGATCACCGGGAAAAA", "binding signal": "0.565 ± 0.12"}
{"sequence": "AAAAAAATCCCACTTCATTCTAAAAA", "binding signal": "0.6 ± 0.0707"}
{"sequence": "AAAAAATATGCTACTCCACCTTGATGAAAA", "binding signal": "0.67 ± 0.156"}
{"sequence": "AAAAAACGTTAACACTGATTTAGGGTAAAA", "binding signal": "0.595 ± 0.0778"}
{"sequence": "AAAAAAATTACGCGGGATCGCCAAAA", "binding signal": "0.6 ± 0.0566"}
{"sequence": "AAAAAATCATTTTATTTTGCCTTTCTAAAA", "binding signal": "0.56 ± 0.127"}
{"sequence": "AAAAAACTCGTACATCTATCGCTACGAAAA", "binding signal": "0.54 ± 0.0849"}
{"sequence": "AAAAAACAGTTCGATGTCACCCCCGCAAAA", "binding signal": "0.565 ± 0.106"}
{"sequence": "AAAAAAGAGTGGTTTATTAATGTATAAAAA", "binding signal": "0.74 ± 0.184"}
{"sequence": "AAAAAACCGATCATCACATATCACTGAAAA", "binding signal": "0.58 ± 0.141"}
{"sequence": "AAAAAATCCTTTTCTCTTTCTGTTTCAAAA", "binding signal": "0.575 ± 0.12"}
{"sequence": "AAAAAACTGGCGACTGCCAGTGGTAGAAAA", "binding signal": "0.385 ± 0.0354"}
{"sequence": "AAAAAATCTTCTTGTTTCTTATTTCTAAAA", "binding signal": "0.625 ± 0.12"}
